Our source for the activity (max response), Potency and activity change, negative = viability loss values is PubChem BioAssay (NCATS).

Several values for one entry are separate records, joined by “and”; a condition that tells them apart may be missing. Identical values can stand only once. Records with an inconclusive call do not appear. Entries that show only a call come without a potency. Unmarked numbers belong to inactive results. Activity calls are given as the source filed them. The call rests on the fitted dose curve; in most records, active means well fitted cell-killing curve with a large enough effect; inconclusive means small, poorly fitted or top-dose-only effect; inactive means flat fitted curve, though single readings scatter.
Potency means the concentration at half of the fitted maximal effect.

The first assay is described as follows: Cellular viability qHTS for adrenocortical cancer (ACC) cell line SW-13 (AID 1963989). Further: nearly all actives have a fitted effect of over 65% in size.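 On activity (max response): cells grown in serum-free medium with ITS supplement.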 The conditions noted are these: SW-13 ACC cells viability, CellTiter-Glo, 48 h; activity (max response): hits give low values. The essentials: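 Luminescent ATP read-out (CellTiter-Glo, 20 min at room temperature) measured metabolically competent SW-13 cells after 48 h compound treatment. Final concentrations spanned up to 46 uM; bortezomib served as positive control.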
For orientation: qHTS replaces the single test concentration by a dilution series.
For `C[C@H](CS)C(=O)N1CCC[C@H]1C(=O)O`, the activity (max response) was -1.14%.
For the compound `CC(C)NC(=O)N1CC[C@H](N=C2Nc3cc(F)ccc3N(CC(F)F)c3ccc(Cl)cc32)C1`, the activity (max response) is -16%.
In the case of `C=CCOc1cc(Cl)ccc1C(=O)NCCN(CC)CC`, the activity (max response) is -0.164%.
On to `Oc1c(Cl)cc(Cl)cc1Sc1cc(Cl)cc(Cl)c1O`, for which the Potency was 20.6 µM (active).
As for `COC(=O)C1=C(C)NC(C)=C(C(=O)OCCc2ccc(N3CCN(C(c4ccccc4)c4ccccc4)CC3)cc2)C1c1cccc([N+](=O)[O-])c1` (configuration not stated), the activity (max response) was 7.28%.
As for `CCN(CC)CCNC(=O)c1c(C)[nH]c(/C=C2\C(=O)Nc3ccc(F)cc32)c1C`, the Potency is 18.4 µM (active).
With `C[C@]1(C(=O)N(CCCC(=O)O)Cc2cccc(Cl)c2)CCN1C(=O)c1csc2ccccc12`, the activity (max response) is -17.4%.
Turning to `COc1ccc([C@@H](O)[C@@H](C)Oc2ccc([C@H]3O[C@H](c4ccc(O[C@H](C)[C@H](O)c5ccc(OC)c(OC)c5)c(OC)c4)[C@H](C)[C@H]3C)cc2OC)cc1OC`, the Potency is 0.316 µM (active).
In the case of `COCCCc1sc(-c2ccccc2)nc1C(=O)Nc1ccccc1-c1nc2cc(CN3CCCC3)cnc2s1`, the activity (max response) is -19.6%.
As to `CC(=O)Oc1ccc(C(c2ccc(OC(C)=O)cc2)c2ccccn2)cc1`, the activity (max response) was -17.9%.
Take `CN1CCN(C2=Nc3ccccc3Sc3ccc(Cl)cc32)CC1`: the activity (max response) was -24.6%.
The same measure, in the same setting: the result for `CCCCCCn1c(=O)c2c(ncn2C)n(C)c1=O` reads 14%.
As for `CCCCCCCCCCC[C@@H](C[C@@H]1OC(=O)[C@H]1CCCCCC)OC(=O)[C@H](CC(C)C)NC=O`, the activity (max response) was 4.97%.
Turning to `CC(=O)SCC(CC(=O)c1ccc(C)cc1)C(=O)O` (configuration not stated), the activity (max response) is 11.5%.
In the case of `C/C(=C1\CCOC(=O)S1)N(C=O)Cc1cnc(C)nc1N`, the activity (max response) is -4.19%.
As to `CO[C@@]1(NC(=O)CSCC#N)C(=O)N2C(C(=O)O)=C(CSc3nnnn3C)CS[C@@H]21`, the activity (max response) was 9.84%.
On the same count and under the same terms, the figure for `CC(C)(C)NCC(O)COc1ccccc1OCC1CCCO1` (configuration not stated) is -5.68%.

Another assay is described as follows: Cellular viability qHTS for adrenocortical cancer (ACC) cell line NCI-H295R (AID 1963990). Further: nearly all actives have a fitted effect of over 60% in size. The following applies: CellTiter-Glo ATP luminescence, 48 h; series mostly up to 46.1 µM. The essentials:
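IC50 and maximal efficacy derive from four-parameter logistic modelling of titration curves, with reads scaled between DMSO-only wells (0%) and doxorubicin hydrochloride (100% inhibition). Compounds spanned up to 46 uM over 48 h.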
In the case of `C[C@H](CS)C(=O)N1CCC[C@H]1C(=O)O`, the Potency result was “inactive”.
Take `CC(C)NC(=O)N1CC[C@H](N=C2Nc3cc(F)ccc3N(CC(F)F)c3ccc(Cl)cc32)C1`: the Potency entry is “inactive”.
Take `CC#Cc1cncc(-c2ccc3c(c2)[C@@]2(N=C(C)C(N)=N2)C2(CCC(OC)CC2)C3)c1` (some centres not stated): the Potency result was “inactive”.
On to `Cn1cc(-c2nc(N[C@@H]3CCCC[C@@H]3N)c(F)c3c2C(=O)NC3)cn1`, for which the activity change, negative = viability loss was 0.124% [at 3.81 µM].
For `C=CCOc1cc(Cl)ccc1C(=O)NCCN(CC)CC`, the Potency entry was “inactive”.
For the compound `Oc1c(Cl)cc(Cl)cc1Sc1cc(Cl)cc(Cl)c1O`, the Potency was 20.6 µM (active).
The same measure, in the same setting: the entry for `COC(=O)C1=C(C)NC(C)=C(C(=O)OCCc2ccc(N3CCN(C(c4ccccc4)c4ccccc4)CC3)cc2)C1c1cccc([N+](=O)[O-])c1` (configuration not stated) is “inactive”; for `CCN(CC)CCNC(=O)c1c(C)[nH]c(/C=C2\C(=O)Nc3ccc(F)cc32)c1C` it is 13 µM (active) and 15.8 µM (active).
For the compound `C[C@]1(C(=O)N(CCCC(=O)O)Cc2cccc(Cl)c2)CCN1C(=O)c1csc2ccccc12`, the Potency entry was “inactive”.
As for `CC(=O)Nc1ccc(C(=O)NC(C)(C)C)cc1`, the Potency entry was “inactive”.
For `COc1ccc([C@@H](O)[C@@H](C)Oc2ccc([C@H]3O[C@H](c4ccc(O[C@H](C)[C@H](O)c5ccc(OC)c(OC)c5)c(OC)c4)[C@H](C)[C@H]3C)cc2OC)cc1OC`, the Potency is 1.78 µM (active).
As to `COc1cc(N2CCC(N3CCN(C)CC3)CC2)ccc1Nc1ncc(Cl)c(Nc2ccccc2S(=O)(=O)C(C)C)n1`, the Potency is 1.12 µM (active).
Turning to `CCOC(CN1CCN(CC(C)C(=O)c2ccccc2)CC1)c1ccccc1` (configuration not stated), the Potency result is “inactive”.
For `Cc1cccc(Nc2ccccc2C(=O)O)c1C`, the Potency result is “inactive”.
Still for that read-out and setting: the result for `CCC(C(=O)OCCN1CCOC(c2ccccc2)C1C)c1ccccc1` (configuration not stated) reads “inactive”; that for `CNC(=O)c1c(C)oc2cc(Oc3ncnc4cc(OC)c(OC)cc34)ccc12`, “inactive”.
For `COCCCc1sc(-c2ccccc2)nc1C(=O)Nc1ccccc1-c1nc2cc(CN3CCCC3)cnc2s1`, the Potency entry was “inactive”.
Same read-out and setting: the entry for `CC(=O)Oc1ccc(C(c2ccc(OC(C)=O)cc2)c2ccccn2)cc1` is “inactive”.
On the same count and under the same terms, the result for `N#Cc1ccc(N(Cc2ccc(Br)cc2)n2cnnc2)cc1` reads “inactive”.
Regarding `C[C@]12CC[C@@H]3c4ccc(O)cc4CC[C@H]3[C@@H]1CCC2=O`, the Potency result is “inactive”.
Regarding `O=c1[nH]nc2c3c(cccc13)NC(CN1Cc3ccccc3C1)=N2`, the Potency result was “inactive”.
For `CC1(N)CCN(c2cnc(-c3cccc(Cl)c3Cl)c(N)n2)CC1`, the Potency result was “inactive”.
Same read-out and setting: the entry for `Oc1cccc(O)c1` is “inactive”; for `CN1CCN(C2=Nc3ccccc3Sc3ccc(Cl)cc32)CC1` it is “inactive”.
Still for that read-out and setting: the entry for `CN1C(=O)N[C@@H](Cc2c[nH]c3c(Cl)cccc23)C1=O` is “inactive”; for `COc1ccnc2c1CCCCC2S(=O)c1nc2ccccc2[nH]1` (configuration not stated) it is “inactive”; for `CC1CC(OC(=O)C(O)c2ccccc2)CC(C)(C)N1C` (configuration not stated) it is “inactive”.
In the case of `CO/N=C(/C(=O)N[C@@H]1C(=O)N2C(C(=O)OCOC(=O)C(C)(C)C)=C(C)CS[C@H]12)c1csc(N)n1`, the Potency entry is “inactive”.
On to `CCCCCCn1c(=O)c2c(ncn2C)n(C)c1=O`, for which the Potency result was “inactive”.
`CCCCCCCCCCC[C@@H](C[C@@H]1OC(=O)[C@H]1CCCCCC)OC(=O)[C@H](CC(C)C)NC=O`: the Potency result was “inactive”.
Same read-out and setting: the figure for `CCN(CC)CCOc1ccc(C(O)(Cc2ccc(Cl)cc2)c2ccc(C)cc2)cc1` (configuration not stated) is 16.4 µM (active); for `CC(=O)SCC(CC(=O)c1ccc(C)cc1)C(=O)O` (configuration not stated) it is “inactive”.
Turning to `NS(=O)(=O)c1ccc(Cc2c(-c3cccc(-c4ccccc4)c3)nn(-c3nc(C(=O)O)cs3)c2CC2CC2)cc1`, the Potency was 28.2 µM (active).
For `C/C(=C1\CCOC(=O)S1)N(C=O)Cc1cnc(C)nc1N`, the Potency entry is “inactive”.
In the case of `CO[C@@]1(NC(=O)CSCC#N)C(=O)N2C(C(=O)O)=C(CSc3nnnn3C)CS[C@@H]21`, the Potency entry was “inactive”.
For the compound `CC(C)(C)NCC(O)COc1ccccc1OCC1CCCO1` (configuration not stated), the Potency entry was “inactive”.
Still for that read-out and setting: the entry for `CN[C@@H](C)C(=O)N[C@H](C(=O)N1CCC[C@H]1C(=O)Nc1snnc1-c1ccccc1)C1CCCCC1` is “inactive”; for `CCN(CC)CC(=O)Nc1c(C)cccc1C` it is “inactive”.
As to `Nc1nc(N)c2nc(-c3ccccc3)c(N)nc2n1`, the Potency was 4.61 µM (active).
For `COc1ccc2[nH]c(S(=O)Cc3ncc(C)c(OC)c3C)nc2c1` (configuration not stated), the Potency entry was “inactive”.
